Many of the other results were omitted from the sample, so hits are more common in it than they were.
AMA1 RON2 block: inhibitors of Plasmodium falciparum AMA1-RON2 interaction. AlphaScreen AMA1-biotinylated RON2 peptide binding. Potency, µM (doses to about 58.2 µM), for the others: at the top dose activity change, negative = inhibition, hits mostly inhibitors. hit rate 0.2% among 360,000;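 further: potency means the concentration at half of the fitted maximal effect; 0% = vehicle wells and -100% = peptide control; nearly all actives have a fitted effect of over 45% in size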
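AMA1 (3D7) with his tag at 25 nM final met compounds first, then biotinylated RON2 peptide at 25 nM; detection used donor plus acceptor beads, 10 µg/mL apiece, read by AlphaScreen after 30 min at room temperature.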
Shiga inhibitor: inhibitors of Shiga toxin in Vero cells; hit rate 9.2% among 290,000; inhibition, % at 38.7 µM; Vero cells, Shiga toxin protein synthesis inhibition reporter; AID 2315; in the data active means inhibition mostly above about 28%, no sharp cut-off; inactive means mostly below about 43%; further: 0% is about no effect
SARS PLpro yeast-1: blocks SARS-CoV papain-like protease in a yeast assay; hit rate 0.19% among 330,000; AID 485353; Potency, µM (highest dose often 32.9 µM), for inactives: at the highest dose activity, positive = growth rescue, hits mostly activators; S. cerevisiae expressing SARS-CoV PLpro, growth rescue; calls by dose curve; further: potency means the concentration at half of the fitted maximal effect; 0% is about no effect; nearly all actives have a fitted effect of over 55% in size
CHX counter: counter-screen for Shiga toxin inhibitors: cycloheximide protein synthesis inhibition. cell reporter, cycloheximide protein synthesis inhibition counterscreen. max response, %. hit rate 12% among 300,000; in the data active means max response mostly above about 13%, no sharp cut-off; inactive means mostly below about 14%; further: read at 38.3 µM for the half of the compounds with a filed dose; 0% is about no effect
AmpC detergent: AmpC beta-lactamase inhibition with detergent present. AmpC hydrolysis of nitrocefin, absorbance 480 nm, 0.01% Triton. Potency, µM (top dose mostly 114 µM), inactives show at the top dose activity change, negative = inhibition, actives largely listed as inhibitors. hit rate 0.041% among 370,000;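 further: potency means the concentration at half of the fitted maximal effect; 0% = no-compound wells and -100% = no-enzyme wells; nearly all actives have a fitted effect of over 25% in size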
Target sequence (P00811 whole entry, looked up): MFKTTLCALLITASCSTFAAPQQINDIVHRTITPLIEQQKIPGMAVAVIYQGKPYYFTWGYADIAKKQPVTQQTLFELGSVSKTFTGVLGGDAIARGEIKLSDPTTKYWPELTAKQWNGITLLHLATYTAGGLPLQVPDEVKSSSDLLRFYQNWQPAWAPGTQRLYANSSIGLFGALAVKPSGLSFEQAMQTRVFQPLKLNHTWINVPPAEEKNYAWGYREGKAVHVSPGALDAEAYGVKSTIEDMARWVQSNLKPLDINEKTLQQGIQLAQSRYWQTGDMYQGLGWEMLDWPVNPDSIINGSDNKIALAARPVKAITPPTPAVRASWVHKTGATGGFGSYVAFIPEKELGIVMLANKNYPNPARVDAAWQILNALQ
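AmpC (5.3 nM in the dispensed reagent) in 20 mM phosphate pH 7.0 with 0.01% (detergent screen) or 0.0001% Triton X-100 was preincubated with compounds for 15 min at room temperature. Nitrocefin was then added from an 800 uM solution, and hydrolysis was followed at 480 nm.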
AmpC no deterg: inhibitors of E. coli AmpC beta-lactamase without detergent | AID 485341 | Potency, µM (highest dose often 57.1 µM), without a hit: at the top dose activity change, negative = inhibition, usual class: inhibitors | P00811 | AmpC nitrocefin hydrolysis, absorbance 480 nm, 0.0001% Triton | hit rate 0.52% among 330,000;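 further: potency means the concentration at half of the fitted maximal effect; plate controls were no compound for no effect and no enzyme for full effect; nearly all actives have a fitted effect of over 20% in size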
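AmpC (5.3 nM in the dispensed reagent) in 20 mM phosphate pH 7.0 with 0.01% (detergent screen) or 0.0001% Triton X-100 was preincubated with compounds for 15 min at room temperature. Nitrocefin was then added from an 800 uM solution, and hydrolysis was followed at 480 nm.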
SARS PLpro yeast-2: Validates SARS-CoV PLpro inhibitor hits in yeast; shares compounds with SARS PLpro yeast-1; yeast expressing SARS-CoV PLpro, growth phenotype rescue; calls only; hit rate 19% among 1,000; AID 652038; call rule not given here
Active calls of the source: *; i = inactive; ? = inconclusive; . = no result shown; + = active, no number; [ ] = remark or other dose. Unless noted, the call rests on the fitted dose curve; in most records, active means well fitted curve in the direction sought with a large enough effect; inconclusive means small, poorly fitted or top-dose-only effect, or another doubt; inactive means no such curve, though single readings can be large; an effect the other way counts as inactive or inconclusive.

SMILES	AMA1 RON2 block	Shiga inhibitor	SARS PLpro yeast-1	CHX counter	AmpC detergent	AmpC no deterg	SARS PLpro yeast-2
CN(C)/C=C/C(=O)Oc1ccc(Cl)cc1Cl	-4%	39	1%	9	4%	8%	.
COc1ccc(OC)c(/C=N/NC(=O)CN2CCSCC2)c1	1%[11.6 µM]	14	-28%	6	-10%	-7%	.
COc1cc([N+](=O)[O-])cc(/C=N/NC(=O)C(C)Nc2cccc3ccccc23)c1O (stereo not given)	13%	-15	10µM*	-2	-10%	-38%	?
CN1CCOC(c2ccccc2)c2ccccc2C1 (stereo not given)	0%	-13	5µM*	-2	?	-17%	i
C#CCSc1nnc(CSc2nc3ccccc3s2)n1-c1ccccc1	1%	-15	?	11	5%	-14%	?
COc1cc(C(c2oc(CO)cc(=O)c2O)c2oc(CO)cc(=O)c2O)cc(OC)c1OC	14%	-9	?	-4	-6%	-8%	i
O=C(C1CCCN(S(=O)(=O)c2cccs2)C1)N1CCN(c2cccc(Cl)c2)CC1 (stereo not given)	.	.	.	.	18%	.	.
CCCCC(=O)NNC(=S)NC(=O)CCC	28%	-2	16µM*	13	1%	-11%	i
O=C(CNS(=O)(=O)c1ccc2ccccc2c1)OCc1csc(-c2ccccc2)n1	-14%	19	3.2µM*	20*	-12%	-18%	i
COc1ccc(-n2nc(C(=O)NCCCOC(C)C)c3c4ccccc4n(C)c3c2=O)cc1	.	.	.	.	5%	.	.
COc1ccc(CCNC(=O)c2ccc3ccccc3n2)cc1OC	-12%	7	0%	-1	-7%	31%	.
NCC1CCN(c2nc3ccccc3c3c2CCCC3)CC1	-6%	.	.	.	.	.	.
COc1ccc(/C=C/C(=O)NCc2cn(C)nc2C)cc1COc1ccc(Br)cc1	-8%	-4	?	1	-10%	152%	i
Nc1nc(NCCOCCO)nc(NCc2ccccc2)c1[N+](=O)[O-]	-2%	-4	0%	-2	-7%	-9%	.
N#CC1C(=O)NC(N2CCN(c3ccccc3)CC2)=NC12CCCCC2 (stereo not given)	-7%	-7	16µM*	-2	-10%	-14%	i
O=C(NNC(=S)Nc1ccccc1)C1CC1	20%	32	0%	9	-1%	-17%	.
Cc1ccn2c(=O)nc(SCC(=O)N3CCN(c4ccccc4)CC3)nc2c1	8%	.	6%	.	?	26%	.
COC(=O)Cc1c(C)nc2nc(-c3ccc(Cl)cc3)[nH]n2c1=O	-1%	-8	?	-6	-12%	-8%	i
O=C(CSc1nnc(-c2cccnc2)s1)Nc1ccccc1	-3%	-5	?	-4	7%	-4%	+
Cc1cccnc1CCNC(=O)CCc1nnc(-c2ccccc2)o1	15%	-5	0%	8	8%	-17%	.
Cc1ccc(-n2ncc3c(NCCCN4CCOCC4)ncnc32)cc1Cl	.	.	.	.	4%	.	.
COc1ccc(/C=N\NC(=O)COc2ccc(C(C)(C)C)cc2)cc1Cn1nc(C)cc1C	27%	-14	2%	8	-6%	3%	.
Cc1ccc(NC(=O)CSc2ncccc2C(=O)Oc2cccc([N+](=O)[O-])c2)cc1Cl	7%	75*	?	11	-13%	?	i
COc1ccc(-c2nnc(NC(=O)Cc3ccccc3)s2)c(OC)c1	7%	12	1%	-2	-12%	-28%	.
CC(=O)N(CCc1ccccc1C)Cc1cc2cc3c(cc2[nH]c1=O)OCO3	-1%	-8	11µM*	-4	5%	-2%	i
SMILES	AMA1 RON2 block	Shiga inhibitor	SARS PLpro yeast-1	CHX counter	AmpC detergent	AmpC no deterg	SARS PLpro yeast-2
COc1ccc(-n2nc(C(=O)NCC(=O)N3CCN(Cc4ccccc4)CC3)c3ccccc3c2=O)cc1OC	-7%	-8	-3%	-4	-11%	26%	.
COCCNC(=O)c1ccc(CS(=O)(=O)c2ccc(C)cc2)o1	1%	-19	?	-2	-5%	0%	i
Cc1ccc(/C=N/Nc2nc3ccccc3[nH]2)s1	22%	+	2.8µM*	45*	-5%	-35%	i
COc1ccccc1N1CCN(Cc2c[nH]c3ccccc23)CC1	0%	-4	-1%	-4	7%	-7%	.
Cc1ccc(N2CN(Cc3ccco3)CNC2=S)c(C)c1	-6%	9	?	-1	-7%	-27%	?
CC(C)CC(=O)NC(=S)N1CCN(c2ccc([N+](=O)[O-])cc2Cl)CC1	70%	-4	?	-3	?	-46%	i
COc1ccc(NCN2C(=O)CCC2=O)cc1	-9%	6	?	-2	-1%	-11%	i
Cc1ccc(C)c(/C=C/C(=O)c2ccccc(=O)c2O)c1	33%	52*	3.5µM*	111*	-1%	-32%	i
O=C(CSc1nc2ccccc2n1CC(=O)Nc1ccc(F)cc1F)Nc1ccc(F)cc1	.	.	.	.	1%	.	.
COc1ccc(C(=O)N2CCN(Cc3cc(OC)c(O)c(OC)c3)CC2)cc1OC	-18%	4	20µM*	-1	-2%	20%	i
CC(=O)c1ccc(OCC(=O)Nc2ccccc2N2CCCC2)cc1	-2%	10	-5%	2	3%	0%	.
CCCCOC(=O)c1ccc(O)cc1	-2%	14	-23%	11	-9%	-20%	.
Cc1c(O)c2cccnc2[nH]c1=O	10%[2.32 µM]	-2	3.5µM*	2	?	-6%	i
Cc1ccc(CN2CCN(/N=C/c3sccc3C)CC2)c(C)c1	?	8	11µM*	-1	-6%	-33%	i
CN(CC(=O)Nc1c(Cl)cccc1Cl)C(=O)c1cc(S(=O)(=O)N(C)C)ccc1N1CCCC1	-10%	.	?	.	-2%	6%	i

Source: PubChem BioAssay (National Center for Advancing Translational Sciences (NCATS))
